Assay results taken from PubChem BioAssay (NCATS).
Records with an inconclusive call do not appear. Active and inactive are the calls of the source. Unless noted, calls follow the shape of the dose curve; as a rule, active = well fitted curve in the direction sought with a large enough effect; inconclusive = small, poorly fitted or top-dose-only effect, or another doubt; inactive = no such curve, though single readings can be large; an effect the other way counts as inactive or inconclusive.

Test: qHTS Assay for Identifying Gametocytocidal Compounds (AID 743244); also: potency is read from the fitted curve at half-maximal effect;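 as to max response: % is scaled to controls: 0 for no effect and ±100 for the full control effect; actives lower the fluorescent signal which means gametocytes are killed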
Conditions: P. falciparum 3D7 stage III-V gametocytes, alamarBlue, 72 h; max response: stronger effect = lower value
In short: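 A resazurin-based viability read-out was applied to mature P. falciparum gametocytes: 72 h compound treatment, then 24 h dye incubation, with falling fluorescence signalling gametocytocidal effect.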

| SMILES | max response | Potency |
| --- | --- | --- |
| CN1CCC(OC(c2ccccc2)c2ccccc2)CC1 | -7.17% (inactive) | – |
| CC[N+](C)(CC)CCOC(=O)C(O)(c1ccccc1)C1CCCCC1 (stereo unspecified) | -1.51% (inactive) | – |
| CN1CCN(C2=Nc3cc(F)ccc3Cc3ccccc32)CC1 | 29% (inactive) | – |
| CCCCC(CC)CN1CN(CC(CC)CCCC)CC(C)(N)C1 (stereo unspecified) | 4.3% (inactive) | – |
| CCOC(=O)[C@@](C)(N)Cc1ccc(O)c(O)c1 | 1.03% (inactive) | – |
| Cc1ncc(CO)c(C=O)c1O | -3.85% (inactive) | – |
| O=C(O)C1(C(=O)O)CCC1.[NH2-].[NH2-].[Pt+2] | -10.4% (inactive) | – |
| COc1ccccc1N1CCN(CCCCNC(=O)c2ccc(-c3ccc(C(C)=O)cc3)cc2)CC1 | 3.48% (inactive) | – |
| COc1ccc(CN(CCN(C)C)c2ncccn2)cc1 | -8.37% (inactive) | – |
| CCCCCCCCCCCCCC[N+](C)(C)Cc1ccccc1 | – | 8.91 µM (active) |
| FC(F)(F)C(F)(F)C(F)(F)C(F)(F)C(F)(F)C(F)(F)C(F)(F)C(F)(F)Br | 5.68% (inactive) | – |
| CCC1Nc2cc(Cl)c(S(N)(=O)=O)cc2S(=O)(=O)N1 (stereo unspecified) | 7.47% (inactive) | – |
| CCc1oc2ccccc2c1C(=O)c1cc(I)c(O)c(I)c1 | 0.665% (inactive) | – |
| CC(C)Nc1cccnc1N1CCN(C(=O)c2cc3cc(NS(C)(=O)=O)ccc3[nH]2)CC1 | -8.7% (inactive) | – |
| O=C(N/N=C/c1ccc([N+](=O)[O-])o1)c1ccc(O)cc1 | – | 1.12 µM (active) |
| CN1CCc2cccc3c2[C@H]1Cc1ccc(O)c(O)c1-3 | – | 3.98 µM (active) |
| NS(=O)(=O)Cc1noc2ccccc12 | -3.32% (inactive) | – |
| CN1CCN(CCC(=O)N2c3ccccc3Sc3ccc(C(F)(F)F)cc32)CC1 | 2.75% (inactive) | – |
| COc1ccc(/C=N/NC(=O)c2ccncc2)cc1OC | -3.84% (inactive) | – |

| SMILES | max response | Potency |
| --- | --- | --- |
| CCCCN=C(N)N=C(N)N | 0.948% (inactive) | – |
| Cc1cccc(C)c1NC(=O)c1ccccc1C(=O)O | -7.1% (inactive) | – |
| CC(CNC1CCCCC1)OC(=O)c1ccccc1 (stereo unspecified) | 10.4% (inactive) | – |
| CCCCN1C[C@H](O)[C@@H](O)[C@H](O)[C@H]1CO | 2.05% (inactive) | – |
| Cl/C(=C\n1cncn1)c1ccc(Cl)cc1Cl | -6.68% (inactive) | – |
| CC(C)(C)NC[C@H](O)COc1cccc2c1CCCC2=O | -0.406% (inactive) | – |
| CNCCCCOc1ccccc1Cc1ccccc1 | – | 18.7 µM (active) |
| Oc1ccccc1C=NCc1ccccc1 | 0.984% (inactive) | – |
| O=C1C(O)=C(O)C(=O)C(O)=C1O | -3.08% (inactive) | – |
| O=C(CCN1CCN2CCCC2C1)N1c2ccccc2Sc2ccc(Cl)cc21 (stereo unspecified) | – | 22.4 µM (active) |
| Cc1cc(CC(=O)O)c(C)n1-c1ccc(Cl)cc1 | -9.92% (inactive) | – |
| O=C(CCCN1CC=C(n2c(=O)[nH]c3ccccc32)CC1)c1ccc(F)cc1 | 7.51% (inactive) | – |
| O=c1[nH]c(=O)n([C@H]2C[C@H](O)[C@@H](CO)O2)cc1F | 4.58% (inactive) | – |
| C[C@H]1O[C@@H](O[C@H]2CC[C@@]3(C)[C@H](CC[C@@H]4[C@@H]3C[C@@H](O)[C@]3(C)[C@@H](C5=CC(=O)OC5)CC[C@]43O)C2)C[C@H](O)[C@@H]1O[C@H]1C[C@H](O)[C@H](O[C@H]2C[C@H](O)[C@H](O[C@@H]3O[C@H](CO)[C@@H](O)[C@H](O)[C@H]3O)[C@@H](C)O2)[C@@H](C)O1 | -0.158% (inactive) | – |
| O=C(Nc1ccc([N+](=O)[O-])cc1)Nc1ccc([N+](=O)[O-])cc1 | 3.29% (inactive) | – |
| CC(O)Cn1cnc2c1c(=O)n(C)c(=O)n2C (stereo unspecified) | 5.34% (inactive) | – |
| NS(=O)(=O)c1cc2c(cc1Cl)NC(CC1CCCC1)NS2(=O)=O (stereo unspecified) | 17.3% (inactive) | – |
| CCOC(=O)Nc1ccc2c(c1)N(C(=O)CCN1CCOCC1)c1ccccc1S2 | 12.1% (inactive) | – |

Test: qHTS profiling for inhibitors of Plasmodium falciparum (3D7) proliferation (AID 743322; call rule not given here;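 also: infected erythrocytes exposed to compound for 72 h before lysis; 100% = DMSO vehicle wells and 0% = 0.29 µM artemisinin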)
Conditions: P. falciparum 3D7 proliferation; at 28.7 µM (top of the series) unless noted
In short: (§1)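 Parasite DNA was quantified by SYBR Green I fluorescence (ex 485, em 535 nm) after overnight lysis in saponin/Triton buffer at room temperature. Cultures at 0.3% parasitemia and 2.5% hematocrit were first exposed to compound for 72 h at 37 C; signals were normalised to artemisinin (0.29 uM) and vehicle wells.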

| SMILES | remaining parasite growth % (stronger effect = lower value) |
| --- | --- |
| O=C1C(=O)c2ccccc2C(O)=C1C1CCC(c2ccc(Cl)cc2)CC1 (stereo unspecified) | 9.76e-05% |
| CC(CNC1CCCCC1)OC(=O)c1ccccc1 (stereo unspecified) | 106% [at 9.63 µM] |
| CNCCCCOc1ccccc1Cc1ccccc1 | 65.9% |
| C[N+]1(C)CCC(=C(c2ccccc2)c2ccccc2)CC1 | 4.05% [at 18.4 µM] |

Test: qHTS profiling for inhibitors of Plasmodium falciparum (DD2) proliferation (AID 743323; call rule not given here)
Conditions: lower = more inhibition; at 28.7 µM (top of the series) unless noted
In short: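 1536-well qHTS; infected RBCs 0.3% parasitemia/2.5% Hct final; cpd 72 h 37 C 5% CO2; lysis buffer + SYBR Green I, o/n RT dark; FI 485/535; norm. to 0.29 uM artemisinin and DMSO, plate-stack corrected.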

| SMILES | activity, percent of control |
| --- | --- |
| O=C1C(=O)c2ccccc2C(O)=C1C1CCC(c2ccc(Cl)cc2)CC1 (stereo unspecified) | 3.7% |
| CC(CNC1CCCCC1)OC(=O)c1ccccc1 (stereo unspecified) | 61.4% [at 9.63 µM] |
| CNCCCCOc1ccccc1Cc1ccccc1 | 31.1% |
| C[N+]1(C)CCC(=C(c2ccccc2)c2ccccc2)CC1 | 22.2% [at 18.4 µM] |

Test: qHTS profiling for inhibitors of Plasmodium falciparum (HB3) proliferation (AID 743324);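 also: 100% = DMSO vehicle wells and 0% = artemisinin-treated control wells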
Conditions: Plasmodium falciparum HB3 blood-stage proliferation; at 28.7 µM (top of the series) unless noted
Text: Plasmodium falciparum is a virulent malarial parasite that kills 1-2 million people worldwide each year. Transmitted by mosquitoes, the sporozoite form of the parasite enters the blood stream to infect hepatocytes, where they become merozoites that infect red blood cells (erythrocytes). Within erythrocytes, merozoites begin a […] cycle of growth and division, after which the parasite is released to infect new red blood cells. Gametocytes, which form within erythrocytes as well, circulate in the bloodstream and are ingested by the mosquito, thereby completing the life cycle. To profile malarial isolates for differential chemical responses and to identify inhibitors of malarial growth, an assay that measures P. falciparum growth and replication within erythrocytes was employed. This assay uses a DNA binding fluorescent dye (SYBR Green) to detect parasite DNA following cell lysis. Because mature erythrocytes lack DNA, only Plasmodium-derived DNA is detected.
For screening 3 ul culture medium was dispensed into 1536 well black clear bottom plates (Aurora Biotechnologies) using a Multidrop Combi (Thermo Fisher Scientific Inc.), 23 nL compounds in DMSO were added by a pin tool (Kalypsys), and 5 ul of erythrocytes infected with P. falciparum (0.3% parasitemia, 2.5% hematocrit final concentration) were added. The plates were incubated at 37 C in a humidified incubator in 5% CO2 for 72 h, and 2 ul lysis buffer (20 mM Tris HCl, 10 mM EDTA, 0.16% saponin, […]% triton X, 10X SYBR Green I supplied as 10,000X […] by Invitrogen) was added to each well. The plates were mixed for 25 sec with gentle shaking and incubated overnight at room temperature in the dark. The following morning, fluorescence intensity at 485(14) nm excitation and 535(25) nm emission wavelengths was measured on an EnVision (Perkin Elmer) plate reader. Plate reads were normalized relative to the control inhibitor (0.29 uM artemisinin) and vehicle (DMSO) wells present on each plate and then corrected by an algorithm using vehicle-only control plates at the beginning and end of the compound plate stack.

| SMILES | remaining proliferation (% of control), lower = more inhibition |
| --- | --- |
| O=C1C(=O)c2ccccc2C(O)=C1C1CCC(c2ccc(Cl)cc2)CC1 (stereo unspecified) | 1.19% |
| CC(CNC1CCCCC1)OC(=O)c1ccccc1 (stereo unspecified) | 111% [at 9.63 µM] |
| CNCCCCOc1ccccc1Cc1ccccc1 | 42.9% |

Test: qHTS profiling of the MIPE4 collection as inhibitors of Plasmodium falciparum (3D7) proliferation (AID 743344; call rule not given here;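 also: scaled between DMSO vehicle wells and 0.29 µM artemisinin as full inhibition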)
Conditions: P. falciparum 3D7 in erythrocytes, SYBR Green DNA fluorescence, 72 h; at 28.5 µM (top of the series)
In short: as §1

| SMILES | parasite growth, % of DMSO control [%] |
| --- | --- |
| O=C1C(=O)c2ccccc2C(O)=C1C1CCC(c2ccc(Cl)cc2)CC1 (stereo unspecified) | 9.11 |
| NS(=O)(=O)Cc1noc2ccccc12 | 102 |
| CCOC(=O)Nc1ccc2c(c1)N(C(=O)CCN1CCOCC1)c1ccccc1S2 | 47.5 |
